Results as given in PubChem BioAssay AID881 (National Center for Advancing Translational Sciences (NCATS), 2007).
“And” between values parts separate entries of the source, which are not always exact repeats. Equal values may be shown once. Out of some 110,000 compounds screened, about 610 (0.55%) were called active. Another 3% or so got no clear call; they are omitted. This excerpt belongs to a sample that is enriched for actives. A number with no mark means an inactive call. Calls follow the shape of the dose curve; as a rule, active = well fitted inhibition curve with a large enough effect; inconclusive = small, poorly fitted or top-dose-only effect; inactive = no such curve, though single readings can be large or run the other way.

target: Polyunsaturated fatty acid lipoxygenase ALOX15B (Homo sapiens) (UniProt O15296); test: qHTS Assay for Inhibitors of 15-hLO-2 (15-human lipoxygenase 2); details: purified 15hLO-2, xylenol orange hydroperoxide absorbance; series mostly up to 57.1 µM; activity change, negative = inhibition: at the top concentration; also: nearly all actives have a fitted effect of over 60% in size
Sequence (O15296 whole entry, looked up): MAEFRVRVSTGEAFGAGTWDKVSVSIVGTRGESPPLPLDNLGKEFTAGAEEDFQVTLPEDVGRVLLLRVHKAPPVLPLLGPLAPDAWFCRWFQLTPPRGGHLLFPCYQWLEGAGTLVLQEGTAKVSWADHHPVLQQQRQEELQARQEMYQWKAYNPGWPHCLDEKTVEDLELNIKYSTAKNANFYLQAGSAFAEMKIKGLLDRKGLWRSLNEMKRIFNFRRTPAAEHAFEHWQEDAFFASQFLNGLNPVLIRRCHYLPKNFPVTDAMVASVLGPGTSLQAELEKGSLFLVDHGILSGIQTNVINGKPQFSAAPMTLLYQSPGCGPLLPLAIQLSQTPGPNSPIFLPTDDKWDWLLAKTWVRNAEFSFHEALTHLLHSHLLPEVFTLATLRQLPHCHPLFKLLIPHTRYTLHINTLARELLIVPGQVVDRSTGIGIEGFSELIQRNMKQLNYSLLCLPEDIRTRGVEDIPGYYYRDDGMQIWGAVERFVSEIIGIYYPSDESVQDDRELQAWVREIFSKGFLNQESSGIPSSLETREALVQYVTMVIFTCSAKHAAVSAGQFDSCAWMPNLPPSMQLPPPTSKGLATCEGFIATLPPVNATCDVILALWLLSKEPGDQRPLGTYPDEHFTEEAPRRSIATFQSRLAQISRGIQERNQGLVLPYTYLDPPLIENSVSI
From the text: Assay Overview: NIH Molecular Libraries Screening Centers Network [MLSCN] NIH Chemical Genomics Center [NCGC] MLSCN Grant: MH081283-01A1 PI Name: Holman, T.R., University of California, Santa Cruz Human lipoxygenase 15hLO-2 is a member of the closely related lipoxygenase family of enzymes which catalyze the site-specific oxidation of arachidonic acid to various hormone precursor molecules and as such is a candidate for drug development in a variety of disease areas, such as cancer and inflammation. Inhibition of 15hLO-2 activity was screened by utilizing arachidonic acid as a substrate. The extent of hydroperoxide product formation was measured by a secondary chromogenic reaction in which xylenol orange (XO, Sigma-Aldrich, cat. number 39,818-7) reacts with the ferric ions produced from the reaction between the hydroperoxide and ferrous ions. The Fe(III)-XO complex is characterized with red-shifted absorbance at 560 nm. A purified preparation of human 15hLO-2 was supplied by Professor Ted Holman, University of California, Santa Cruz.
Assay Protocol: Buffer: 25 mM Hepes pH 7.5, 0.01% Triton X-100. Reagents/Controls: Buffer in columns 3 and 4 as negative control (no enzyme). Substrate solution: 45 uM arachidonic acid (Sigma-Aldrich, St. Louis, MO) final concentration dispensed throughout the plate. Enzyme: 50 nM 15hLO-2 final concentration in columns 1, 2, 5-48. Column 1 is neutral (100% activity). Column 2 contained pin-transferred titration of NDGA (nordihidroguaiaretic acid, Sigma-Aldrich, N 5023, top concentration 10 mM in DMSO, then 1:2 dilution in duplicate). (Dilution factor: 23 nL into 4 uL.) Chromogenic detection reagent (divalent iron/xylenol orange, Fe-XO): 200 uM xylenol orange plus 300 uM ferrous ammonium sulfate prepared freshly in 50 mM sulfuric acid. Assay Steps: Three uL of enzyme were dispensed to 1536-well Greiner black clear bottom plates. Compounds and controls (23 nL) were transferred via Kalypsys PinTool. The plates were incubated for 15 min at room temperature, and then 1 uL of substrate solution was added to start the reaction. After room temperature incubation for 90 minutes, 4 uL of Fe-XO solution was added to each well followed by a short spin (1000 rpm, 15 sec) and the plates were then incubated for 30 min. The absorbance at 405 and 573 nm were measured using ViewLux (Perkin-Elmer) High-throughput CCD imager and absorbance protocol settings. The 573-to-405 absorbance ratio was used to compute reaction progress.
% is scaled to controls: 0 for no effect and ±100 for the full control effect; potency is read from the fitted curve at half-maximal effect.

Compound | activity change, negative = inhibition | Potency
CC(C)C(=O)OCC(=O)Nc1ccc2c(c1)CCC2 | 2.52% | –
NC(=O)c1nsc(C(=O)N(CC(=O)NCc2ccc(F)cc2)Cc2ccco2)c1N | -1.25% | –
O=C(COc1ccc(Br)cc1F)NC1CCN(Cc2ccccc2)CC1 | 29.1% | –
S=C(NCc1cccs1)Nc1ccc(Cl)cc1 | -14.3% | –
O=c1onc(-c2cccs2)n1Cc1ccccc1 | -5.38% | –
CN(C(=O)CSc1nc(C2CC2)nc2ccccc12)c1nc(-c2ccccc2)cs1 | 2.08% | –
COc1cccc(-c2cc(=O)c3cc(NC(=O)c4ccc(C)cc4)ccc3[nH]2)c1 | -28.3% [at 0.0915 µM] | –
COc1ccc(N2CCN(C(=O)CNC(=O)c3ccc(C(C)(C)C)cc3)CC2)cc1 | -1.78% | –
Cc1ccc(-n2c(SCC(=O)NCc3ccc4c(c3)OCO4)nnc2-c2cccnc2)c(C)c1 | -2.26% | –
S=C(NCc1ccc(Cl)cc1)NC12CC3CC(CC(C3)C1)C2 | – | 15.8 µM (active)
CC(C)c1ccc(N2CCN(C(=O)c3ccccc3NC(=O)/C=C(\C(=O)O)c3ccccc3)CC2)cc1 | -27.6% | –
Cc1ccc(-c2cccc([C@H]3[C@@H]4C=CC[C@@H](C)[C@@H]4C(=O)N3Cc3ccccc3)c2)cc1 | 17.8% [at 0.0915 µM] | –
CCOC(=O)c1c(NC(=O)CCl)sc(C(=O)N(CC)CC)c1C | -0.801% | –
Cc1cccc(N2C(=O)c3cccnc3C2=O)c1 | -4.64% | –
C[C@@H]1C(c2ccc(F)cc2)=NN(c2ccc(Br)cc2)[C@H]1C(=O)N1CCOC1=O | -11.1% [at 0.0915 µM] | –
COc1ccc(-c2c(C)cc3oc(=O)cc(-c4ccccc4)c3c2C)cc1C=O | -27.8% [at 0.0915 µM] | –
Cc1ccc(NC(=S)Nc2ncccc2C)c(C)c1 | – | 7.94 µM (active)
COc1cc(/C=N/O)cc(Br)c1OS(=O)(=O)c1ccc(C)cc1 | 9.08% | –
CCOn1c(SC(C)C)nc2ccccc2c1=O | 0.625% | –
COc1ccc(CN2CN(C(C)C)CSC2=S)cc1 | – | 5.01 µM (active)
Cc1cc2oc(=O)cc(-c3ccccc3)c2c(C)c1-c1ccc(OC(F)(F)F)cc1 | -5.36% [at 0.0915 µM] | –
COc1ccc(C(=O)CN(C(=O)c2ccc(Cl)cc2)N2C(=O)c3ccccc3C2=O)cc1 | -10.7% | –
C=CCN(N=Nc1cccc([N+](=O)[O-])c1)c1cccc([N+](=O)[O-])c1 | -5.62% | –
Cc1cc(N/C=C\C(=O)c2ccc(Cl)c(Cl)c2)no1 | -13.7% | –
CC(C)Nc1ncnc2c1nnn2Cc1ccccc1 | -2.57% | –

Compound | activity change, negative = inhibition | Potency
CCCCCCCCCCCCCCCCO | 14.3% [at 0.0915 µM] | –
Cn1ccs/c1=N\S(=O)(=O)c1ccc(C(C)(C)C)cc1 | -3.71% | –
Brc1ccc(C2=NCCC(c3ccccc3)O2)cc1 (stereo not given) | 18.5% [at 0.0915 µM] | –
CSCc1cc(N(C)C)nc(SCc2ccc(Cl)cc2Cl)n1 | 17.6% | –
CN(C)c1ccc(CNC2C3CC4CC(C3)CC2C4)cc1 (stereo not given) | 67.5% | –
CCc1c(C)[nH]c(=S)c(C#N)c1C | – | 31.6 µM (active)
CCOc1c2ccc(C(=O)NCc3ccc(OC(F)(F)F)cc3)cc2nn1C | 10.7% | –
CN=C1SC(CC(=O)Nc2ccc(C(=O)O)cc2)C(=O)N1C (stereo not given) | 7.34% | –
FC(F)(F)c1cnc(Oc2ccccc2-c2nnc(-c3ccc(Cl)cc3)o2)c(Cl)c1 | -0.426% | –
Cc1ccnc(N2CCC(C(=O)NC3CCCCCC3)CC2)n1 | 6.51% | –
CC[C@@H]1Cc2cc(O)ccc2C2=C1c1ccc(O)cc1C[C@H]2CC | – | 7.94 µM (active) and 3.55 µM (active)
CCOC(=O)C1=C(C)c2ccccc2OC1(C)C(=O)OCC (stereo not given) | 0.734% [at 0.0915 µM] | –
CCCCOC(=O)Nc1sc2nc(C)cc(C)c2c1-n1cccc1 | -6.45% | –
Cc1nnc(SCC(=O)NC(=O)NC2CCCC2)n1N | 2.83% | –
CCOc1ccc(N=Cc2c(O)n(-c3cccc(C)n3)c(=O)c3ccccc23)cc1 | -20.5% | –
O=C(CCc1ccc(S(=O)(=O)N2CCOCC2)cc1)Nc1ccc2ccccc2c1 | -2.44% | –
CCc1c(O)nc(SCC(=O)Nc2ccccc2)n(C(C)CC)c1=O (stereo not given) | -6.9% | –
O=C(Nc1ccc(Sc2ccc(Br)cc2)cc1)c1ccco1 | 26.3% | –
C=CC(=O)c1ccc2ccccc2c1 | – | 2 µM (active)
Cc1ccc(NC(=O)Cn2nc(C)c3ccccc3c2=O)c(C)c1 | -7.07% | –
Cc1ccc(CC2(O)CCN(CCOc3ccc(O)cc3)CC2)cc1 | 15.1% [at 0.0915 µM] | –
N#Cc1ccc(Oc2cc(C(F)(F)F)nc(-c3ccccn3)n2)cc1 | 5.16% | –
COc1ccc(C)cc1N(C)C(=O)c1coc(=O)c2ccccc12 | -9.94% | –
O=C(CN1C(=O)C2C3C=CC(C3)C2C1=O)Nc1nc(-c2ccccn2)cs1 (stereo not given) | 24.9% | –
C=CCSc1nc(Cc2ccc(Cl)cc2)nc2ccccc12 | 4.17% | –
